Data on 7 compounds can be found in PubChem BioAssay (NCI).

About 83,000 compounds went through this panel and 20% of them were active in at least one assay; those are over-represented in the sample as a whole.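 Method: cells in 96-well plates; compound added at one concentration; 48 h incubation; percent growth measured; values under 10 scored active.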 Unmarked numbers belong to inactive results. The source made the active and inactive calls.

Some test systems named below: SK-MEL-2 melanoma; EKVX NSCLC; SN12C renal; UO-31 renal; TK-10 renal; ACHN renal; CAKI-1 renal; A498 renal; CCRF-CEM leukemia; MOLT-4 leukemia; SR leukemia; RPMI-8226 leukemia; OVCAR-8 ovarian; OVCAR-5 ovarian; OVCAR-4 ovarian; SK-OV-3 ovarian; IGROV1 ovarian; OVCAR-3 ovarian; HS 578T breast; NCI/ADR-RES ovarian.
What all share (assay): NCI-60 one-dose screen, 48 h (100 = growth as untreated, 0 = no growth, -100 = all killed)
Conditions in all cases: 10 µM unless noted

For the compound `C=C1C(=O)O[C@H]2[C@H]1CC/C(COC(=O)NCc1c[nH]c3ccc(OC)cc13)=C\CC[C@@]1(C)O[C@@H]21`, the growth in the experiment on SK-MEL-2 melanoma is 35.9%; in the experiment on EKVX NSCLC it was 33.9%; in the experiment on SN12C renal it was 10.9%; in the experiment on UO-31 renal it was -85% (active); in the experiment with TK-10 renal, -40.3% (active); with ACHN renal, -10.7% (active). Also, the growth was -2.21% (active) with CAKI-1 renal; 94.1% in the experiment with A498 renal; -7.78% (active) in the experiment with CCRF-CEM leukemia; 2.7% (active) in the experiment with MOLT-4 leukemia; 8.82% (active) with SR leukemia; -25.8% (active) with RPMI-8226 leukemia. Also, the growth in the experiment on OVCAR-8 ovarian was 21.3%; in the experiment on OVCAR-5 ovarian, 45.2%; with OVCAR-4 ovarian, 19.9%; with SK-OV-3 ovarian, 68.3%; in the experiment with IGROV1 ovarian it was -21.7% (active); in the experiment with OVCAR-3 ovarian, -84.2% (active). In addition, the values for the growth in the experiment on HS 578T breast and in the experiment on NCI/ADR-RES ovarian were 61.8% and 73.1%, respectively.
In the case of `CCOC(=O)C(Cc1ccccc1)n1c(O)c(/C=N/c2ncc(Cc3ccc(Cl)cc3Cl)s2)sc1=S` (stereo not given), the growth with SK-MEL-2 melanoma is -18.4% (active); with EKVX NSCLC, 10.8%; with SN12C renal, 6.54% (active); in the experiment with UO-31 renal it was 3.67% (active); with TK-10 renal it was 2.28% (active); in the experiment with ACHN renal it was 3.38% (active). For the same compound, the growth was 12.7% with CAKI-1 renal; -27.3% (active) in the experiment with A498 renal; 2.77% (active) with CCRF-CEM leukemia; -7.05% (active) with MOLT-4 leukemia; 27.8% in the experiment on SR leukemia; -7.55% (active) in the experiment with RPMI-8226 leukemia. Also, the growth in the experiment with OVCAR-8 ovarian is 2.66% (active); in the experiment on OVCAR-5 ovarian it was 38.9%; in the experiment with OVCAR-4 ovarian, 25.6%; in the experiment with SK-OV-3 ovarian it was 0.0373% (active); in the experiment on IGROV1 ovarian, 37.6%; in the experiment on OVCAR-3 ovarian it was 17.9%. The growth was -3.53% (active) in the experiment on HS 578T breast and 5.71% (active) with NCI/ADR-RES ovarian.
For the compound `CC(C)(C)[Si](C)(C)OC1[C@@H](CNC(N)=O)O[C@@H](n2cnc3c(NC(=O)Nc4ccccc4)ncnc32)[C@H]1O[Si](C)(C)C(C)(C)C` (stereo not given in full), the growth in the experiment with SK-MEL-2 melanoma was 80.9%; with EKVX NSCLC it was 59.7%; in the experiment on SN12C renal it was -33.7% (active); in the experiment with UO-31 renal it was 40.9%; in the experiment on TK-10 renal it was 84.5%; in the experiment with ACHN renal, 40.2%. Further, the growth in the experiment with CAKI-1 renal was 92.2%; in the experiment with A498 renal, 81%; in the experiment with CCRF-CEM leukemia, 47.9%; in the experiment with MOLT-4 leukemia, 23.5%; with SR leukemia it was 6.81% (active); in the experiment with RPMI-8226 leukemia, 47.6%. Besides, the growth with OVCAR-8 ovarian is 59.9%; with OVCAR-5 ovarian, 82.5%; with OVCAR-4 ovarian it was 50.3%; with SK-OV-3 ovarian, 93.6%; in the experiment with IGROV1 ovarian, 56.1%; in the experiment with OVCAR-3 ovarian, 61.1%. The growth was 58.7% with HS 578T breast and 58.5% in the experiment with NCI/ADR-RES ovarian.
On to `COc1cc(/C=C\c2cc(/C=C\c3ccc(O)c(OC)c3)n(C(=O)Nc3ccc(C(F)(F)F)cc3)n2)ccc1O`, for which the growth was 84.5% in the experiment on SK-MEL-2 melanoma; 61.3% in the experiment with EKVX NSCLC; 36.9% in the experiment with SN12C renal; 42.9% in the experiment with UO-31 renal; 77.7% with TK-10 renal; 65.8% with ACHN renal. The growth with CAKI-1 renal was 55%; with A498 renal, 108%; in the experiment on CCRF-CEM leukemia, 3.42% (active); with MOLT-4 leukemia, 11.1%; in the experiment on SR leukemia, 13.2%; in the experiment with RPMI-8226 leukemia it was -0.214% (active). The growth in the experiment with OVCAR-8 ovarian was 0.433% (active); in the experiment on OVCAR-5 ovarian, 115%; in the experiment on OVCAR-4 ovarian, 76.7%; in the experiment with SK-OV-3 ovarian, 66.1%; in the experiment on IGROV1 ovarian, 42.8%; in the experiment on OVCAR-3 ovarian, 13.8%. Moreover, the growth in the experiment on HS 578T breast is 51.9%; in the experiment with NCI/ADR-RES ovarian, 51.7%.
As to `CCOC(=O)C1OC2(CCCC2)OC1C(=O)OCC` (stereo not given), the growth in the experiment on SK-MEL-2 melanoma is 94.9%; with EKVX NSCLC, 108%; with SN12C renal, 101%; in the experiment on UO-31 renal, 83%; with TK-10 renal, 102%; in the experiment on ACHN renal it was 109%. The growth was 102% in the experiment on CAKI-1 renal; 107% in the experiment with A498 renal; 86.3% in the experiment on CCRF-CEM leukemia; 92.2% in the experiment with MOLT-4 leukemia; 104% in the experiment on SR leukemia; 84.8% in the experiment on RPMI-8226 leukemia. The growth with OVCAR-8 ovarian is 108%; with OVCAR-5 ovarian it was 110%; in the experiment with OVCAR-4 ovarian it was 118%; in the experiment on SK-OV-3 ovarian it was 105%; with IGROV1 ovarian it was 96.6%; in the experiment with OVCAR-3 ovarian it was 122%. Further, the growth in the experiment with HS 578T breast was 105%; with NCI/ADR-RES ovarian, 117%.
As to `O=C(CCl)Nc1ccc2c(c1)C(=O)c1ccccc1C2=O`, the growth with SK-MEL-2 melanoma is 19.1%; in the experiment on EKVX NSCLC, 57%; with SN12C renal it was -21.3% (active); with UO-31 renal it was 46.6%; in the experiment on TK-10 renal, -27.9% (active); in the experiment with ACHN renal, -67.8% (active). The growth in the experiment with CAKI-1 renal is 0.23% (active); in the experiment with A498 renal it was 44%; with CCRF-CEM leukemia, -46.2% (active); with MOLT-4 leukemia it was -29.1% (active); with SR leukemia it was -10.3% (active); in the experiment with RPMI-8226 leukemia, -59.1% (active). For the same compound, the growth in the experiment on OVCAR-8 ovarian is -27.3% (active); with OVCAR-5 ovarian it was 18.6%; in the experiment on OVCAR-4 ovarian it was 36.8%; in the experiment with SK-OV-3 ovarian, 54.5%; in the experiment on IGROV1 ovarian, -15.6% (active); with OVCAR-3 ovarian it was -87.1% (active). In addition, the growth in the experiment on HS 578T breast is 51.8%; in the experiment with NCI/ADR-RES ovarian it was 14.2%.
`COc1cc2c(c(OC)c1O)C(=O)C(OC)C(c1ccc(O)c(O)c1)O2` (stereo not given): the growth in the experiment with SK-MEL-2 melanoma is 46.9%; with EKVX NSCLC, 46.8%; in the experiment on SN12C renal it was 26.6%; in the experiment with UO-31 renal, 44.8%; in the experiment on TK-10 renal it was 66.1%; in the experiment with ACHN renal it was 21.6%. For the same compound, the growth with CAKI-1 renal is 28.4%; in the experiment with A498 renal it was -18.3% (active); with CCRF-CEM leukemia it was -5.15% (active); with MOLT-4 leukemia, 9.18% (active); with SR leukemia, 10.8%; with RPMI-8226 leukemia it was -19.3% (active). Also, the growth in the experiment with OVCAR-8 ovarian was 17.1%; with OVCAR-5 ovarian, 42.5%; in the experiment with OVCAR-4 ovarian it was 37.8%; in the experiment with SK-OV-3 ovarian it was 46.5%; with IGROV1 ovarian, 14.1%; in the experiment with OVCAR-3 ovarian, -24% (active). Further, the growth in the experiment on HS 578T breast was 24.7%; with NCI/ADR-RES ovarian it was 16.6%.
